Results taken from PubChem BioAssay (NCI).
Compounds without any hit were thinned out: in the full panel of roughly 83,000, 20% have a hit.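 In brief: 96-well plates, 48 h treatment, single concentration, percent growth endpoint.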 Calls of active or inactive are those of the source. The calls were made as follows: active = growth percent below 10; inactive = the rest.

Legend:
Test in all cases: NCI-60 one-dose screen, 48 h (100 = growth as untreated, 0 = no growth, -100 = all killed)
Conditions in all cases: 10 µM unless noted
[1] = test system: RPMI-8226 leukemia
[2] = test system: OVCAR-8 ovarian
[3] = test system: OVCAR-5 ovarian
[4] = test system: OVCAR-4 ovarian
[5] = test system: SK-OV-3 ovarian
[6] = test system: OVCAR-3 ovarian
[7] = test system: HS 578T breast
[8] = test system: NCI/ADR-RES ovarian
[9] = test system: IGROV1 ovarian

Measured: growth

Nc1ccn(-c2ccc(Br)cc2)c(=O)n1
inactive: [1] 95.9% | [2] 117% | [3] 84% | [4] 104% | [5] 162% | [6] 48% | [7] 122% | [8] 89.5%

C=CC(=O)Nc1cccc(Nc2nc(SC)nc(-c3cccc([N+](=O)[O-])c3)c2C#N)c1
inactive: [1] 48.2% | [2] 43.4% | [3] 71.8% | [4] 32.9% | [5] 74.3% | [9] 54.9% | [6] 19.9% | [7] 53.7% | [8] 61.8%

O=C(N=Nc1c(O)[nH]c2ccc(Br)cc12)c1cc(-c2ccccc2)on1
inactive: [1] 105% | [2] 104% | [4] 94.9% | [5] 111% | [9] 101% | [6] 115% | [7] 99.1% | [8] 103%

COc1cccc(Nc2nc(SC)nc(-c3cccc([N+](=O)[O-])c3)c2C#N)c1
inactive: [1] 95% | [2] 36.4% | [3] 81.6% | [5] 31.3% | [9] 74.7% | [6] 51.8% | [7] 45% | [8] 70.2%
active: [4] -1.38%

Cn1c(=O)c2c(nc3n(-c4ccc(Cl)cc4Cl)c(Sc4nc(-c5ccccc5)c(C#N)c(=O)[nH]4)cn23)n(C)c1=O
inactive: [1] 59.3% | [2] 34.2% | [3] 29.3% | [5] 39.7% | [7] 11.5% | [8] 43.9%
active: [4] -33.1% | [6] -15.5%

COc1ccc(Nc2c3c4c(cccc4[nH]c2=O)C(=O)c2ccccc2-3)cc1
inactive: [2] 13.1% | [3] 24.1% | [4] 58.4%
active: [1] 5.52% | [5] -5.92% | [9] -11.9% | [6] -39% | [7] -12.4% | [8] 0.0341%

COc1ccc(C(=O)COc2ccc(/C=C3\Oc4ccc(OC)cc4C3=O)cc2)cc1
inactive: [1] 80.5% | [2] 88% | [3] 117% | [4] 115% | [5] 102% | [6] 103% | [7] 97.3% | [8] 109%

COc1cccc(-c2nc3sccn3c2-c2ccnc(NCCNS(=O)(=O)c3ccc(F)cc3)c2)c1
inactive: [2] 20.1% | [4] 22.3% | [5] 43.7% | [9] 28.6% | [6] 42% | [7] 52.4% | [8] 10.7%
active: [1] -14.1%

Cc1cc(C)c2nc3nc(C)cc(C)c3c(N)c2c1
inactive: [2] 45.3% | [3] 28.7% | [4] 33.6% | [5] 25.4% | [6] 26.5% | [7] 24.3% | [8] 30.9%
active: [1] -13.5%

O=C(/C=C/c1cccc(Cl)c1)c1ccc(O)c(CN2CCN(c3cc4c(cc3F)c(=O)c(C(=O)O)cn4C3CC3)CC2)c1
active: [1] 4.11%
inactive: [2] 20.6% | [4] 79.5% | [5] 79.8% | [9] 48% | [6] 40.8% | [7] 41.3% | [8] 60.5%

O=C(/C=C/c1ccccc1)c1ccc(O)c(CN2CCN(c3cc4c(cc3F)c(=O)c(C(=O)O)cn4C3CC3)CC2)c1
inactive: [3] 38.2% | [4] 85% | [5] 20.3% | [6] 18.4% | [7] 31% | [8] 49%
active: [1] -7.8% | [2] 9.75%

Cc1oc(-c2ccc(Cl)cc2Cl)cc1C(=O)Nc1nccs1
active: [4] 7.78%
inactive: [1] 98.4% | [2] 80% | [3] 83.1% | [5] 89.8% | [9] 81.6% | [6] 101% | [7] 77.1% | [8] 89.6%

Cc1ccc(OC(=O)c2ccc(Cl)cc2)cc1
inactive: [1] 92.4% | [2] 96.7% | [3] 97% | [4] 79.8% | [5] 116% | [9] 116% | [6] 99.9% | [7] 110% | [8] 107%

O=C(COc1ccc(/C=C2\CSc3ccccc3C2=O)cc1)Nc1nccs1
inactive: [2] 79.4% | [4] 104% | [5] 127% | [6] 87.5% | [7] 135% | [8] 80.1%
active: [1] -11%

N#Cc1c(-c2ccc(Cl)cc2)nc(N=Nc2c(O)[nH]c3ccc(Cl)cc23)nc1N1CCOCC1
inactive: [1] 119% | [2] 100% | [3] 98.9% | [4] 99.8% | [5] 96.1% | [9] 92.5% | [6] 115% | [7] 94% | [8] 88.3%

CCCSc1ccc2nc(NC(=O)OC)[nH]c2c1
inactive: [1] 14.4% | [2] 17.1% | [3] 34.2% | [4] 48.9% | [7] 21.2%
active: [5] 6.85% | [6] -32.1% | [8] -8.18%

CSc1nc(Nc2cccc(NC(=O)CCl)c2)c(C#N)c(-c2cccc([N+](=O)[O-])c2)n1
inactive: [2] 37% | [3] 78.7% | [4] 28.7% | [5] 95.5% | [7] 52% | [8] 56.7%
active: [1] -14.1% | [9] 0.383% | [6] 6.67%
